HCV inhibitor = qHTS Assay for Inhibitors of Hepatitis C Virus (HCV). Huh7.5.1 HCVcc-Cre infection, luciferase reporter, 44 h. Potency, µM (doses to about 41.8 µM), actives largely listed as inhibitors. actives 3.4% (n = 340,000). AID 651820, 2012; active means well fitted inhibition curve with a large enough effect; inconclusive means small, poorly fitted or top-dose-only effect, or another doubt; inactive means no such curve, though single readings can be large or run the other way
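Reporter virus HCVcc-Cre (~0.5 moi) infects cells exposed to compound; seeding density 1,000 cells/well with 4 h settling beforehand. Luminescence, 15 sec read, taken 44 h post-infection following a 15 min RT substrate incubation.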
SARS PLP yeast = qHTS of Yeast-based Assay for SARS-CoV PLP; actives 0.19% (n = 330,000); Potency, µM (doses to about 32.9 µM), most hits filed as activators; S. cerevisiae expressing SARS-CoV PLpro, growth rescue; calls by dose curve; further: nearly all actives have a fitted effect of over 55% in size
FMDV inh = High Throughput Screening for Foot and Mouth Disease Virus Antivirals; FMDV antiviral cell-based qHTS; Potency, µM (series often up to 57.9 µM), actives largely listed as inhibitors; actives 1.2% (n = 410,000); AID 1159524, 2015; calls by dose curve; tested in HEK293T cells; further: read-out not given here; nearly all actives have a fitted effect of over 45% in size
HCMV antiviral = qHTS Assay for inhibitors of the human cytomegalovirus (HCMV); HFF cells, HCMV-luciferase reporter, 72 h; active compounds read low; activity change, negative = inhibition, % at 57.5 µM; actives 4.5% (n = 410,000); in the data active means activity change below about -60%; inconclusive means no clear call, values can overlap the other calls; inactive means above about -39%
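Human foreskin fibroblasts infected with luciferase-reporter HCMV at MOI 1 PFU/cell, compounds at two doses. Luciferase measured 72 h post infection; normalized to buffer-only basal and Salinomycin (10uM) controls.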
MARV entry inh = qHTS for inhibitors of binding or entry into cells for Marburg Virus; actives 1.8% (n = 300,000); Potency, µM (titrated, usually from 37.8 µM), actives largely listed as inhibitors; Marburg virus pseudotyped entry inhibition, cell reporter; AID 540276, 2011; calls by dose curve; tested in HEK293 cells
Lassa entry inh = qHTS for Inhibitors of binding or entry into cells for Lassa Virus | AID 540256, 2011 | actives 1.2% (n = 300,000) | Potency, µM (highest dose often 37.9 µM), actives largely listed as inhibitors | Lassa virus pseudotype entry inhibition, cell reporter; calls by dose curve; tested in HEK293 cells; further: nearly all actives have a fitted effect of over 50% in size
Of the large screens only hits and unclear results are named; the others gave an inactive call. The list is not random: actives were taken first. Their share in the collection is about 8%.

CCOC(=O)c1sc2nc(C)nc(NCc3ccc(F)cc3)c2c1C	HCV inhibitor inconclusive, HCMV antiviral inconclusive, MARV entry inh inconclusive, Lassa entry inh inconclusive
Cc1ccc(-c2nc3cc(NC(=O)C(C)C)ccc3o2)cc1	HCV inhibitor inconclusive, MARV entry inh inconclusive, Lassa entry inh 11µM
Cc1ccc(C2c3[nH]c4ccccc4c3CCN2C(=O)Nc2ccc(C)c(C)c2)cc1 (stereo not given)	Lassa entry inh inconclusive (no result: HCV inhibitor, SARS PLP yeast, MARV entry inh)
Cc1noc2ncnc(N3CCN(c4cccc(Cl)c4)CC3)c12	HCV inhibitor 10µM, FMDV inh 25.1µM, HCMV antiviral -71.6 (no result: MARV entry inh, Lassa entry inh)
CCOc1ccc(CCNC(=O)CCCn2c(=O)c3cccn3c3cccnc32)cc1	none (no result: HCV inhibitor, SARS PLP yeast, MARV entry inh)
COc1ccc(N2CCN(C(=O)c3ccc(N(C)S(=O)(=O)c4ccc(OC)cc4)cc3)CC2)cc1	HCV inhibitor inconclusive, FMDV inh inconclusive, HCMV antiviral -63, Lassa entry inh inconclusive
Cc1ccc(OC(C)C(=O)Nc2ccc(C)c(S(=O)(=O)Nc3ccc(C)cc3C)c2)cc1 (stereo not given)	HCV inhibitor inconclusive, MARV entry inh inconclusive, Lassa entry inh 16µM
COc1ccc(CN2CCOc3c(O)cc(-c4cc(C)c5ccc(F)cc5n4)cc3C2)c(O)c1	none (no result: HCV inhibitor, SARS PLP yeast, HCMV antiviral, MARV entry inh, Lassa entry inh)
Cc1[nH]c2ccccc2c1C(=O)COC(=O)c1ccccc1O	HCV inhibitor 11µM
COc1cccc(CCNc2ncnc3c2nnn3C)c1	HCMV antiviral inconclusive (no result: HCV inhibitor, SARS PLP yeast, MARV entry inh)
CC1CCN(c2oc(-c3cccs3)nc2S(=O)(=O)c2ccc(Cl)cc2)CC1	Lassa entry inh inconclusive (no result: HCV inhibitor, SARS PLP yeast)
CNc1ncnc2c1ncn2[C@@H]1O[C@H](CO)[C@@H](O)[C@H]1O	Lassa entry inh inconclusive (no result: SARS PLP yeast)
Fc1ccccc1N1CCN(c2ncnc3[nH]ncc23)CC1	HCV inhibitor 15.8µM, FMDV inh inconclusive, HCMV antiviral inconclusive, MARV entry inh 5.01µM, Lassa entry inh 10µM
COCCNc1oc(/C=C/c2ccc(F)cc2)nc1C#N	MARV entry inh inconclusive (no result: HCV inhibitor, SARS PLP yeast)
Cc1ccc(CNC(=O)c2cn(C)c3ccc(S(=O)(=O)N(C)C4CCCCC4)cc3c2=O)cc1	Lassa entry inh inconclusive (no result: HCV inhibitor, SARS PLP yeast)
COc1ccc(-c2cnc3c(NC=O)cc(-c4ccccc4OC)cn23)cc1OC	FMDV inh inconclusive, HCMV antiviral -80 (no result: HCV inhibitor, SARS PLP yeast, MARV entry inh, Lassa entry inh)
CC(=O)NCc1ccc(C(=O)CCl)s1	HCV inhibitor inconclusive, FMDV inh 28µM, MARV entry inh 4.5µM, Lassa entry inh inconclusive
COC(=O)c1cc(CNC(=O)c2ccccc2)cc(NC(=O)c2ccccc2OC)c1	none (no result: HCV inhibitor, SARS PLP yeast, HCMV antiviral, MARV entry inh, Lassa entry inh)
CCC1(C2CCN(Cc3ccccc3Cl)CC2)NC(=O)N(CC2COc3ccccc3O2)C1=O (stereo not given)	none (no result: HCV inhibitor, SARS PLP yeast, HCMV antiviral, MARV entry inh, Lassa entry inh)
Cc1cc(NC(=O)Nc2cccc(Cl)c2)n(-c2ccccc2)n1	HCV inhibitor inconclusive
COc1ccc2nc(SCC(=O)N3CCCCCC3)c(C#N)cc2c1	HCV inhibitor 6.31µM
O=C(Nc1ncccn1)c1cccc(F)c1	HCMV antiviral -76 (no result: MARV entry inh, Lassa entry inh)
Cc1ccc(CCC(=O)Nc2ccc(Cl)cc2Cl)o1	HCMV antiviral -66 (no result: HCV inhibitor, SARS PLP yeast, MARV entry inh, Lassa entry inh)
Cc1cc(C(=O)O)ccc1N/C=C1\CCCC(C)C1=O (stereo not given)	FMDV inh inconclusive, MARV entry inh 7.9µM, Lassa entry inh 13µM
Cc1ccc(N(CC(=O)Nc2ccc(Br)c(C)c2)S(=O)(=O)c2cccs2)cc1	MARV entry inh inconclusive (no result: HCV inhibitor, SARS PLP yeast)
CC(=O)Nc1nonc1-c1nc2ccccc2n1Cc1ccccc1Br	FMDV inh inconclusive, HCMV antiviral inconclusive (no result: HCV inhibitor, SARS PLP yeast)
O=C1/C(=C\c2ccc3c(c2)OCO3)CCC/C1=C/c1ccc2c(c1)OCO2	HCMV antiviral -89
COc1cccc(C(=O)N/N=C(/c2ccccc2)c2ccccn2)c1	HCV inhibitor inconclusive, FMDV inh inconclusive, HCMV antiviral -102, MARV entry inh inconclusive, Lassa entry inh inconclusive
Cc1cccc(N2CCN(S(=O)(=O)c3ccc(F)c(C(=O)Nc4ccc(C(C)C)cc4)c3)CC2)c1C	none (no result: HCV inhibitor, SARS PLP yeast, MARV entry inh)
COCCN(C(=O)CCC(=O)Nc1nccs1)C(C(=O)NC(C)(C)C)c1ccc(C)cc1 (stereo not given)	HCMV antiviral -74
CC1(C)Cc2nc(N3CCCC3)c(C#N)cc2CO1	none
Cc1ccc(-c2nc3ccccn3c2Nc2ccc3c(c2)OCO3)o1	HCMV antiviral -101 (no result: HCV inhibitor, SARS PLP yeast)
CCOC(=O)c1cnc(N)nc1-c1ccccc1	none (no result: SARS PLP yeast)
Nc1ncnc2c1ccn2[C@@H]1O[C@H](CO)[C@@H](O)[C@H]1O	HCV inhibitor 35µM, FMDV inh inconclusive, HCMV antiviral -106 (no result: SARS PLP yeast, MARV entry inh, Lassa entry inh)
COc1ccccc1NC(=O)CSc1oc(-c2ccccc2)nc1S(=O)(=O)c1ccc(C)cc1	MARV entry inh inconclusive, Lassa entry inh inconclusive (no result: HCV inhibitor, SARS PLP yeast)
CCOc1cc(C(=S)N2CCOCC2)ccc1OC(=O)c1cccc(C)c1	HCV inhibitor 11µM, FMDV inh inconclusive (no result: MARV entry inh, Lassa entry inh)
Cc1nn(-c2ccccc2Cl)c(Cl)c1/C=N/Nc1nc2ccccc2s1	FMDV inh 0.0009µM, HCMV antiviral -94, MARV entry inh 0.033µM, Lassa entry inh 1.1µM
COC(=O)C1CCN(C(=O)COc2ccc(N(C)S(=O)(=O)c3ccc(C)cc3)cc2)CC1	none
Cc1cc(C)c(S(=O)(=O)N2CCN(C(=O)CN3C(=O)NC4(CCCC4)C3=O)CC2)c(C)c1	HCMV antiviral -68
Cc1ccc(NS(=O)(=O)c2ccc(N3CCN(c4ccc(O)cc4)CC3)c([N+](=O)[O-])c2)c(C)c1	HCV inhibitor inconclusive, FMDV inh 28.2µM, HCMV antiviral -63.9, MARV entry inh 2.82µM
COc1ccc(-n2c(O)c(/C(C)=N/N3CCCCCC3)c(=O)[nH]c2=O)cc1	HCMV antiviral inconclusive, MARV entry inh inconclusive, Lassa entry inh 2.24µM
COc1ccc(NS(=O)(=O)c2cc(NC(=O)c3ccc(=O)[nH]c3)ccc2N2CCCC2)cc1	HCV inhibitor inconclusive, HCMV antiviral -74 (no result: MARV entry inh, Lassa entry inh)
COc1ccc(NC(=O)CCc2nnc3n(C)c(=O)c4sccc4n23)cc1Cl	MARV entry inh inconclusive (no result: HCV inhibitor, SARS PLP yeast)
Cc1ccc(C2C=C(c3ccc(Cl)cc3)Nc3nc(NC(=O)c4ccco4)nn32)cc1 (stereo not given)	FMDV inh inconclusive, HCMV antiviral -62, MARV entry inh inconclusive (no result: HCV inhibitor, SARS PLP yeast)
COc1ccccc1CNS(=O)(=O)c1cnc(N)nc1	HCMV antiviral inconclusive (no result: HCV inhibitor, SARS PLP yeast, MARV entry inh)
CSc1ccc(CCNC(=O)CN2C(=O)COc3ccc(S(=O)(=O)N4CCCCCC4)cc32)cc1	MARV entry inh inconclusive, Lassa entry inh inconclusive (no result: HCV inhibitor, SARS PLP yeast)
Cc1c(NC(=O)c2ccc(-c3ccc(F)cc3)o2)cccc1-c1nc2ncccc2o1	none (no result: HCV inhibitor, SARS PLP yeast, MARV entry inh)
Cc1ccc(Sc2c([N+](=O)[O-])c(=O)n(C)c3ccccc23)cc1	HCV inhibitor inconclusive, FMDV inh 22µM (no result: MARV entry inh, Lassa entry inh)
